This passage reports growth inhibition results from PubChem BioAssay (NCI).

Each structure is given as a SMILES string. This is part of a sample that, as a whole, favours compounds with a hit. Of some 79,000 tested, about 15% had one in any assay. A number with no mark means an inactive call. Cut-off read from the data, not from the text of the source: active = growth inhibition above about 70%; inactive = the rest.

The nature of the assay: NCI Yeast Anticancer Drug Screen. Data for the mec2-1 strain (AID 157). The note with it: S. cerevisiae mec2-1 strain, at 1.2 µM, active compounds read high. The essentials: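 Using mec2-1 yeast: add compound, measure growth, express inhibition versus vehicle-treated cultures.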
`O=[N+]([O-])c1cc[n+]([O-])cc1`: the growth inhibition is 4%. The figure for `CC1(C)CC(=O)C(/C=N/c2nc(-c3ccccc3)cs2)=C(O)C1` is 2%; for `Nc1nc(N)c2nc(CNc3ccc(C(=O)NC(CCC(=O)O)C(=O)O)cc3F)cnc2n1` (stereo unspecified) it is 19%; for `COC(=O)CC1(O)C(/C=C/c2ccccc2)C(C(=O)OC)C(=O)C(C(=O)OC)C1C(=O)OC` (stereo unspecified) it is -3%. `CC(C)(C)c1ccc(NS(=O)(=O)c2ccc(N)cc2)cc1`: the growth inhibition is 4%. `CCN(CC)CCNc1ccc([N+](=O)[O-])c2nc3ccccc3c(N)c12`: the growth inhibition was -13%. The figure for `CCCCN(CCCC)C(=O)/C=C/c1ccccc1` is -5%.

As to `O=c1[nH]c(-c2ccccc2)nc2c1sc1nc3ccccc3n12`, the growth inhibition is -34%. On to `O=[N+]([O-])c1ccc2c(c1)/C(=N/N=C1c3ccccc3Cc3ccccc31)c1cc([N+](=O)[O-])cc([N+](=O)[O-])c1-2`, for which the growth inhibition was 16%. With `CC(C)C(C)/C=C\C(C)C1CCC2C3=CC=C4CC(O)CCC4(C)C3CCC21C` (stereo unspecified), the growth inhibition is 0%. In the case of `O=C1Nc2ccc(Br)cc2C1=Nc1ccc2c(c1)OCO2`, the growth inhibition was -59%. `CCCCOCn1c(=O)[nH]c(=O)c2cc(Br)ccc21`: the growth inhibition was -1%. For `Cc1ccc(S/C(=C\C(=O)O)c2ccccc2)cc1`, the growth inhibition was -6%. Consider `O=[N+]([O-])/C=C/c1cc(Cl)c(/C=C/[N+](=O)[O-])cc1Cl`, for which the growth inhibition is 39%. The same measure for `Cc1cc(S(=O)(=O)Nc2nnc3cnc4ccccc4n23)c(S)cc1Cl`: -1%; for `O=C(/C=C/c1cc(Cl)cc(Cl)c1O)c1cccc(O)c1`: -19%.
